About 5,800 (36%) of roughly 16,000 compounds were called active. Inconclusive results (about 23%) are left out. Calls come from the whole dose curve; as a rule, active = well fitted curve in the direction sought with a large enough effect; inconclusive = small, poorly fitted or top-dose-only effect, or effect the other way; inactive = no such curve, though single readings can be large or run the other way. Some of the results follow.
% is set by controls: 0 for no effect and ±100 for the full control effect.

This test deals with Cytochrome P450 2C19 (Homo sapiens) (UniProt P33261). Briefly: Cytochrome panel assay with activity outcomes. To be noted: recombinant CYP, pro-luciferin dealkylation, luminescence, p450-cyp2c19; series mostly up to 57.1 µM.
Sequence of Cytochrome P450 2C19 (Homo sapiens) (P33261 whole entry, looked up): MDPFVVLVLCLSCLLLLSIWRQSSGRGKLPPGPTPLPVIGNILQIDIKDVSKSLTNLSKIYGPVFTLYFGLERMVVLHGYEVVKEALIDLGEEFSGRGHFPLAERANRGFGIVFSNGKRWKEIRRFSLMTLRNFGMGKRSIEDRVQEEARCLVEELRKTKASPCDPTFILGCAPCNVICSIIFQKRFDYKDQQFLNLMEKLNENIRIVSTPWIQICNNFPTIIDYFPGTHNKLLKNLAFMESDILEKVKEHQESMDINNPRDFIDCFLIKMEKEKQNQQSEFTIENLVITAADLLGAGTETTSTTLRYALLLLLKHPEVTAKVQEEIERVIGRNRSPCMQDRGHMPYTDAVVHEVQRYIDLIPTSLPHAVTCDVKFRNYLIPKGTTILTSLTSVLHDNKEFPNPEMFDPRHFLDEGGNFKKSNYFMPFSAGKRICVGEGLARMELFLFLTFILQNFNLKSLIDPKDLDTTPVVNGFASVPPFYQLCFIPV
What is called AC50 is the midpoint of the concentration-response curve, whichever way the signal moves. As for `O=C(Cn1c(C(F)(F)F)nc2ccccc21)c1ccc(F)cc1`, the AC50 is 1.58 µM (active). For the molecule `O=C(O)[C@@H](O)Cc1ccccn1`, the activity, negative = inhibition is 14.4% [at 11.4 µM] (inactive). As for `CCCCCN(CCCCC)C(=O)[C@H](CCC(=O)O)NC(=O)c1ccc(Cl)c(Cl)c1`, the AC50 result is “inactive”.

Take `CCOc1ccc2nc3cc(N=Nc4ccc(N)nc4N)ccc3c(N)c2c1`: the activity, negative = inhibition is -6.5% [at 11.4 µM] (inactive). Consider `O=C(Nc1cccc(F)c1)/C(=C\c1ccco1)NC(=O)c1cccs1`, for which the AC50 was 14.1 µM (active).

Consider `CCOC(=O)c1nnn(-c2nonc2N)c1-c1ccc(C)cc1`, for which the AC50 was 1.58 µM (active). The same measure, in the same setting: for `O=C(OCc1nnc(-c2ccccc2)o1)c1ccc2c(c1)OCCO2` the value was 8.91 µM (active); for `C=CC(=O)NC(NC(=O)C=C)c1ccc(Br)cc1`, 15.8 µM (active); for `CC(C)(C)OC(=O)NCCc1nnc(SCC(=O)Nc2cccc(Cl)c2)o1`, 3.98 µM (active). As for `CS(=O)(=O)N1CCC2(CCN(Cc3nccs3)CC2)CC1`, the AC50 result was “inactive”. In the case of `CCOc1ccc(-c2nnc3n2N=C(c2ccc(OC)cc2)CS3)cc1`, the AC50 was 4.47 µM (active). `Cc1cccc(N2CCN(CC(=O)Nc3ccc(-n4cnnn4)cc3)CC2)c1C`: the AC50 entry was “inactive”. `CC(=O)OCC1=C(C(=O)O)N2C(=O)[C@@H](NC(=O)Cc3cccs3)[C@@H]2SC1`: the AC50 entry was “inactive”. On to `COc1ccc(S(=O)(=O)Nc2ccc(F)cc2)c(C)c1C`, for which the AC50 was 0.0891 µM (active). As for `O=[N+]([O-])c1ccc(/C=N/Nc2cc(Cl)nc(-c3ccccc3)n2)cc1`, the AC50 result was “inactive”. Consider `Cc1ccc(CN(C(=O)c2cc3ccccc3oc2=O)C2CCS(=O)(=O)C2)cc1` (centres undefined), for which the AC50 is 14.1 µM (active). Same read-out and setting: next, `COc1ccc2[nH]c(C(=O)c3ccccc3)cc2c1`: “inactive”; `CCn1c(-c2nonc2NC(=O)c2ccccc2)nc2ccccc21`: 1.58 µM (active).

Turning to `O=C(c1ccc2nc3ccc(Cl)cc3c(=O)n2c1)N1CCOCC1`, the AC50 result is “inactive”.

As for `COc1ccc2cc(C(=O)CCC(=O)O)ccc2c1`, the AC50 was 2 µM (active).

For `Cc1ccc(S(=O)(=O)N(CCCN2CCCC2=O)Cc2cc3c(C)ccc(C)c3[nH]c2=O)cc1`, the concentration at half-maximal activity (AC50) was 11.2 µM (active). For `CCOC(=O)c1cnn(CCOC(=O)C(C)(C)C)c1NC(=O)C(C)(C)C`, the AC50 is 14.1 µM (active). Consider `CCNc1ncc2nc(-c3ccc(F)cc3)c(=O)n(-c3ccccc3)c2n1`, for which the AC50 result was “inactive”. Still for that read-out and setting: for `c1cc(CN2CCCCC2)cc(OCCCNc2nc3ccccc3s2)c1` the value was “inactive”.

`COc1ccccc1NC(=O)CN1CCN(CC(=O)Nc2ccc(OCc3ccccc3)cc2)CC1`: the AC50 is 0.631 µM (active). For the molecule `CC1=C/C(=C(/c2ccc(O)c(C)c2)c2ccccc2C(=O)O)C=CC1=O`, the AC50 was 0.00316 µM (active).

For `COCCCN1C(=O)C(=O)/C(=C(/O)c2ccc(OC)cc2C)C1c1cccnc1` (centres undefined), the AC50 result was “inactive”. With `O=C(Cc1ccccc1)N/N=C/c1cc(Br)c(Br)o1`, the AC50 was 8.91 µM (active).

On to `CNCC[C@@H](Oc1ccccc1C)c1ccccc1`, for which the AC50 result is “inactive”.

With `Nc1ncnc2c1ncn2[C@H]1O[C@@H](C(=O)O)[C@@H](O)[C@H]1O`, the activity, negative = inhibition was -9.53% [at 11.4 µM] (inactive). On to `c1ccc(CNc2ccnc(-c3ccc4c(c3)OCO4)n2)cc1`, for which the AC50 was 2 µM (active). With `O=[N+]([O-])c1ccc2ncccc2c1CCc1c([N+](=O)[O-])ccc2ncccc12`, the activity, negative = inhibition is 39.5% [at 11.4 µM] (inactive). Consider `Cc1ccc(NC(=O)c2sccc2SCc2cccc(C(F)(F)F)c2)cc1`, for which the half-maximal activity concentration (AC50) was 0.631 µM (active). The same measure, in the same setting: for `CCOC(=O)c1c(NC(C)=O)sc2c(OC)cccc12` the value was “inactive”; for `CC(N)=NCc1cccc(CN)c1`, “inactive”. As for `C=CCNC(=O)c1ccc(Cn2c(=S)[nH]c3cc4c(cc3c2=O)OCO4)cc1`, the AC50 result was “inactive”.

Regarding `COc1cc(NC(=O)c2c(F)cccc2F)nc(OC)n1`, the AC50 result was “inactive”. For the molecule `N#Cc1cccc(NC(=O)N2CCC3(CC2)CCN(C(=O)c2cccc(F)c2)CC3)c1`, the AC50 result was “inactive”. The same measure, in the same setting: for `CCOC(=O)C(NC(C)=O)C(OC(C)=O)c1cccc(N(CCO)CCO)c1` (centres undefined) the value was “inactive”. In the case of `COC(=O)CSc1nnc(CNc2ccc(Cl)cc2)n1-c1ccccc1`, the concentration at half-maximal activity (AC50) is 5.01 µM (active). As for `COc1cccc(-n2ccnc2SCC(=O)Nc2nccs2)c1`, the AC50 is 8.91 µM (active). For the molecule `CC(Sc1nnc(Cc2cccs2)n1C1CCCCC1)C(N)=O` (centres undefined), the AC50 is 39.8 µM (active). As for `CCCCOc1ccc(CC(=O)NO)cc1`, the AC50 result was “inactive”. For `COc1cccc(NC(=O)c2oc3ccccc3c2NC(=O)c2ccc3c(c2)OCO3)c1`, the AC50 is 3.55 µM (active). Take `CCCC[C@H]1C[C@@H]1[C@@H]1N(P(=O)(c2ccccc2)c2ccccc2)C[C@@](O)(c2ccccc2)CC12CC2`: the AC50 entry is “inactive”. As for `COc1ccc(COC(=O)N/N=C2/C[C@@H](O)[C@@H](O)[C@@H]3[C@@H]4C(=O)N(C(C)(C)C)C(=O)[C@H]4CC[C@H]23)cc1`, the activity, negative = inhibition is 9.85% [at 11.4 µM] (inactive). Consider `O=C(CSc1nnc2c3ccccc3c3ccccc3c2n1)Nc1ccccc1`, for which the AC50 was 2 µM (active). For `CCOC(=O)C1=C(COc2ccc(F)cc2Cl)NC(=O)NC1c1cc(C)ccc1C` (centres undefined), the AC50 was 7.08 µM (active). The same measure, in the same setting: for `Fc1ccc([C@H]2CCNC[C@H]2COc2ccc3c(c2)OCO3)cc1` the value was “inactive”; for `O=C(CSc1n[nH]c(-c2ccccc2O)n1)N1CCCc2ccccc21`, 2.51 µM (active). The same measure, in the same setting: next, `CN1CCN(c2ncc3ncc(=O)n(CCc4ccccc4)c3n2)CC1`: 6.31 µM (active). For the molecule `O=C(CS(=O)c1cccc(C(F)(F)F)c1)Nc1ccccc1Cl` (centres undefined), the AC50 was 2.82 µM (active). Take `C[C@@](Cc1ccc(O)c(O)c1)(NN)C(=O)O`: the AC50 entry is “inactive”. Regarding `O=C(Nc1ccccc1)N1CCC2(CCNCC2)CC1`, the AC50 entry is “inactive”.

In the case of `O=C(C/C=N/OCc1ccc(F)cc1Cl)c1cnc(-c2ccccc2)s1`, the AC50 was 1.26 µM (active). As to `Cn1c(=O)c2[nH]c(CCCc3ccc([N+](=O)[O-])cc3)nc2n(C)c1=O`, the activity, negative = inhibition was 6.48% [at 11.4 µM] (inactive). Take `C[C@@H](C(=O)NCc1ccc(S(C)(=O)=O)cc1)[C@@H]1C[C@@]1(C)[C@@H](NC(=O)OCc1ccccc1)c1ccccc1`: the AC50 was 1.26 µM (active). `CCCCn1nc2cc(C(=O)NCc3ccc(C(F)(F)F)cc3C(F)(F)F)ccc2c1OCC`: the AC50 was 12.6 µM (active). For `O=C1c2ccccc2C(=O)c2c(NC3CCCCC3)ccc(Nc3ccc(S(=O)(=O)O)cc3)c21`, the AC50 was 3.98 µM (active). `N#Cc1cc2nc(O)c(O)nc2cc1[N+](=O)[O-]`: the AC50 result is “inactive”.

Regarding `FC(F)(F)c1ccccc1-c1ccc2ncnc(N3CCOCC3)c2c1`, the AC50 was 0.631 µM (active).

Regarding `C#CCCCO/N=C1/C[C@@H](O)[C@@H](O)[C@@H]2[C@@H]3C(=O)N(CCC(=O)OCC)C(=O)[C@H]3CC[C@@H]12`, the activity, negative = inhibition was -1.53% [at 11.4 µM] (inactive). Regarding `O=c1c(-c2ccccc2)nc2cnc(N3CCOCC3)nc2n1Cc1cccs1`, the AC50 result was “inactive”.

As to `Cc1nn(C)c(C(=O)NNC(=S)Nc2ccc(Cl)cc2)c1[N+](=O)[O-]`, the AC50 result was “inactive”. On to `COC(=O)[C@H](Cc1ccccc1)NC(=O)[C@@H](C)CO`, for which the AC50 is 1.26 µM (active). Consider `CC(C)(C)NC[C@@H](O)COc1ccccc1C1CCCC1`, for which the AC50 entry is “inactive”. On the same count and under the same terms, for `COc1ccc(NC(=O)c2ccc(-c3ccc(-c4noc(C)n4)cc3C)cc2)cc1OCCN(C)C` the value was “inactive”; for `COc1ccc2c(c1)nc(SCC(=O)c1ccc(Br)s1)n2C`, 0.398 µM (active); for `Cn1ccc2cc3c(cc21)CCN3C(=O)Nc1cccnc1`, “inactive”.

(Values after PubChem BioAssay AID1851 (National Center for Advancing Translational Sciences (NCATS), 2009).)
